Several values for one entry are separate records, joined by “and”; a condition that tells them apart may be missing. Equal values may be shown once. About 2,000 (36%) of roughly 5,500 compounds were called active. About 18% were inconclusive and are not listed. No stated cut-off is given here; in the data, active means normalized growth mostly below about 0.91 (no sharp cut-off); inconclusive means no clear call, values can overlap the other calls; inactive means mostly above about 0.92. This is one part of the list.
Assay: chemical genetic growth profiling, strain panel (AID 1159580);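 further: tested at 20 µM; growth read once vehicle control cultures reached saturation at 30 °C; 1 = growth at the plate median or of vehicle wells; lower values mean less growth of the strain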
Conditions: growth OD
[1] = S. cerevisiae deletion strains, locus YAL013W, strain DEP1, hits give low values
[2] = S. cerevisiae deletion strains, locus YBR229C, strain ROT2, hits give low values
[3] = S. cerevisiae deletion strains, locus YDL101C, strain DUN1, hits give low values
[4] = S. cerevisiae deletion strains, locus YDR150W, strain NUM1, hits give low values
[5] = S. cerevisiae deletion strains, locus YEL061C, strain CIN8, hits give low values
[6] = S. cerevisiae deletion strains, locus YGR052W, strain FMP48, hits give low values
[7] = S. cerevisiae deletion strains, locus YGR078C, strain PAC10, hits give low values
[8] = S. cerevisiae deletion strains, locus YHR030C, strain SLT2, hits give low values
[9] = S. cerevisiae deletion strains, locus YHR079C, strain IRE1, hits give low values
[10] = S. cerevisiae deletion strains, locus YHR082C, strain KSP1, hits give low values
[11] = S. cerevisiae deletion strains, locus YHR087W, strain rtc3, hits give low values
[12] = S. cerevisiae deletion strains, locus YJL095W, strain BCK1, hits give low values
[13] = S. cerevisiae deletion strains, locus YJL187C, strain SWE1, hits give low values
[14] = S. cerevisiae deletion strains, locus YJR043C, strain POL32, hits give low values
[15] = S. cerevisiae deletion strains, locus YJR066W, strain TOR1, hits give low values
[16] = S. cerevisiae deletion strains, locus YJR075W, strain HOC1, hits give low values
[17] = S. cerevisiae deletion strains, locus YKL203C, strain TOR2, hits give low values
[18] = S. cerevisiae deletion strains, locus YLR039C, strain RIC1, hits give low values
[19] = S. cerevisiae deletion strains, locus YLR058C, strain SHM2 (second series), hits give low values
[20] = S. cerevisiae deletion strains, locus YLR085C, strain ARP6, hits give low values
[21] = S. cerevisiae deletion strains, locus YLR113W, strain HOG1, hits give low values
[22] = S. cerevisiae deletion strains, locus YLR262C, strain YPT6, hits give low values
[23] = S. cerevisiae deletion strains, locus YML094W, strain GIM5, hits give low values
[24] = S. cerevisiae deletion strains, locus YMR219W, strain ESC1, hits give low values
[25] = S. cerevisiae deletion strains, locus YMR263W, strain SAP30, hits give low values
[26] = S. cerevisiae deletion strains, locus YNL153C, strain GIM3, hits give low values
[27] = S. cerevisiae deletion strains, locus YNL183C, strain NPR1, hits give low values
[28] = S. cerevisiae deletion strains, locus YNL207W, strain RIO2, hits give low values
[29] = S. cerevisiae deletion strains, locus YNL298W, strain CLA4 (second series), hits give low values
[30] = S. cerevisiae deletion strains, locus YNL322C, strain KRE1, hits give low values
[31] = S. cerevisiae deletion strains, locus YNR030W, strain Alg12, hits give low values
[32] = S. cerevisiae deletion strains, locus YOL006C, strain TOP1, hits give low values
[33] = S. cerevisiae deletion strains, locus YOR119C, strain RIO1, hits give low values
[34] = S. cerevisiae deletion strains, locus YOR231W, strain MKK1, hits give low values
[35] = S. cerevisiae deletion strains, locus YPL055C, strain LGE1, hits give low values
[36] = S. cerevisiae deletion strains, locus YPL241C, strain CIN2, hits give low values
[37] = S. cerevisiae deletion strains, locus YPL256C, strain CLN2, hits give low values
[38] = S. cerevisiae deletion strains, locus YPR135W, strain CTF4, hits give low values

Measured: normalized growth

CCOC(=O)c1ccc(Oc2sccc2[N+](=O)[O-])cc1
inactive: [4] 0.866 | [6] 0.872 | [10] 0.878 | [12] 0.772 | [13] 1.02 | [15] 0.876 | S. cerevisiae deletion strains, locus YKL171W, strain NNK1, hits give low values 0.854 | [21] 0.735 | [27] 0.864 | [28] 0.862 | [33] 0.86 | [34] 0.869 | [35] 0.84
active: [1] 0.796 | [2] 0.817 | [3] 0.77 | [5] 0.442 | [7] 0.811 | [8] 0.167 and 0.769 | [9] 0.852 | [11] 0.848 | [14] 0.81 | [16] 0.719 | S. cerevisiae deletion strains, locus YKL190W, strain CNB1, hits give low values 0.0675 | [17] 0.849 | [18] 0.239 | [19] 0.928 | [20] 0.143 | [22] 0.407 | [23] 0.747 | [24] 0.848 | [25] 0.867 | [26] 0.849 | [29] 0.241 | [30] 0.931 | [31] 0.341 | [32] 0.102 | [36] 0.446 | [37] 0.734 | [38] 0.211 | S. cerevisiae strains, strain wild type, hits give low values 0.0898

CCOC(=O)c1ccc(Oc2ccc(Cl)cc2Cl)c([N+](=O)[O-])c1
inactive: [1] 1 | [2] 0.993 | [3] 0.992 | [4] 1.01 | [5] 0.959 | [7] 1.01 | [8] 0.883 | [11] 0.998 | [13] 0.99 | [14] 0.996 | [16] 0.968 | [18] 1 | [19] 0.99 | [20] 0.92 | [22] 1.01 | [23] 0.975 | [24] 0.997 | [25] 0.996 | S. cerevisiae deletion strains, locus YNL128W, strain TEP1, hits give low values 0.987 | [26] 0.998 | [29] 0.961 | [30] 1 | [31] 0.959 | [32] 0.81 | [35] 0.961 | [36] 0.958 | [38] 0.918

N#Cc1ccc(Oc2sccc2[N+](=O)[O-])cc1
inactive: S. cerevisiae deletion strains, locus YAR019C, strain CDC15, hits give low values 0.937 | S. cerevisiae deletion strains, locus YBL105C, strain PKC1, hits give low values 0.978 | S. cerevisiae deletion strains, locus YBR135W, strain CKS1, hits give low values 0.946 | S. cerevisiae deletion strains, locus YBR136W, strain MEC1, hits give low values 0.971 | S. cerevisiae deletion strains, locus YBR160W, strain CDC28, hits give low values 0.992 | S. cerevisiae deletion strains, locus YDL017W, strain CDC7, hits give low values 0.985 | S. cerevisiae deletion strains, locus YDL028C, strain MPS1, hits give low values 0.978 | [3] 0.959 | S. cerevisiae deletion strains, locus YDL108W, strain KIN28, hits give low values 0.97 | S. cerevisiae deletion strains, locus YDL132W, strain cdc53, hits give low values 0.942 | S. cerevisiae deletion strains, locus YDL214C, strain PRR2, hits give low values 0.901 | S. cerevisiae deletion strains, locus YDR052C, strain DBF4, hits give low values 0.975 | S. cerevisiae deletion strains, locus YDR054C, strain cdc34, hits give low values 0.907 | S. cerevisiae deletion strains, locus YDR226W, strain ADK1, hits give low values 0.98 | S. cerevisiae deletion strains, locus YDR477W, strain SNF1, hits give low values 0.888 | S. cerevisiae deletion strains, locus YER123W, strain YCK3, hits give low values 0.748 | S. cerevisiae deletion strains, locus YER133W, strain GLC7, hits give low values 0.847 | S. cerevisiae deletion strains, locus YFL009W, strain cdc4, hits give low values 0.908 | S. cerevisiae deletion strains, locus YFL029C, strain CAK1, hits give low values 0.907 | S. cerevisiae deletion strains, locus YFR003C, strain YPI1, hits give low values 0.975 | S. cerevisiae deletion strains, locus YFR019W, strain FAB1, hits give low values 0.924 | S. cerevisiae deletion strains, locus YFR028C, strain CDC14, hits give low values 0.953 | S. cerevisiae deletion strains, locus YGR040W, strain KSS1, hits give low values 0.867 | [6] 0.879 | S. cerevisiae deletion strains, locus YGR092W, strain DBF2, hits give low values 0.769 | [8] 0.942 | [9] 0.955 | [10] 0.934 | S. cerevisiae deletion strains, locus YHR205W, strain SCH9, hits give low values 0.894 | S. cerevisiae deletion strains, locus YIL147C, strain SLN1, hits give low values 0.969 | [12] 0.825 | S. cerevisiae deletion strains, locus YJL128C, strain PBS2, hits give low values 0.923 | S. cerevisiae deletion strains, locus YJL157C, strain FAR1, hits give low values 0.883 | S. cerevisiae deletion strains, locus YJR016C, strain ILV3, hits give low values 0.946 | S. cerevisiae deletion strains, locus YJR066W, strain TOR1 (second series), hits give low values 0.821 | [15] 0.907 | S. cerevisiae deletion strains, locus YKL048C, strain ELM1, hits give low values 0.95 | S. cerevisiae deletion strains, locus YKL067W, strain YNK1, hits give low values 0.895 | S. cerevisiae deletion strains, locus YKL101W, strain HSL1, hits give low values 0.927 | S. cerevisiae deletion strains, locus YKL193C, strain SDS22, hits give low values 0.941 | [17] 0.911 | S. cerevisiae deletion strains, locus YLR133W, strain CKI1, hits give low values 0.933 | S. cerevisiae deletion strains, locus YLR403W, strain SFP1, hits give low values 0.863 | S. cerevisiae deletion strains, locus YML070W, strain DAK1, hits give low values 0.869 | S. cerevisiae deletion strains, locus YMR001C, strain CDC5, hits give low values 0.935 | S. cerevisiae deletion strains, locus YMR205C, strain PFK2 (second series), hits give low values 0.899 | S. cerevisiae deletion strains, locus YMR277W, strain FCP1, hits give low values 0.92 | S. cerevisiae deletion strains, locus YNL006W, strain LST8, hits give low values 0.932 | S. cerevisiae deletion strains, locus YNL020C, strain ARK1, hits give low values 0.934 | S. cerevisiae deletion strains, locus YNL161W, strain CBK1, hits give low values 0.956 | [27] 0.856 | [28] 0.956 | S. cerevisiae deletion strains, locus YNL222W, strain SSU72, hits give low values 0.957 | S. cerevisiae deletion strains, locus YNL307C, strain MCK1 (second series), hits give low values 0.918 | S. cerevisiae deletion strains, locus YOL078W, strain AVO1, hits give low values 0.914 | S. cerevisiae deletion strains, locus YOL136C, strain PFK27, hits give low values 0.901 | S. cerevisiae deletion strains, locus YOR061W, strain CKA2, hits give low values 0.886 | [33] 0.925 | [34] 0.837 | S. cerevisiae deletion strains, locus YOR329C, strain SCD5, hits give low values 0.977 | S. cerevisiae deletion strains, locus YPL031C, strain PHO85, hits give low values 0.876 | S. cerevisiae deletion strains, locus YPL153C, strain RAD53, hits give low values 0.866 | S. cerevisiae deletion strains, locus YPL204W, strain HRR25, hits give low values 0.872 | S. cerevisiae deletion strains, locus YPL209C, strain IPL1, hits give low values 0.98 | [37] 1.05 | S. cerevisiae deletion strains, locus YPR025C, strain CCL1, hits give low values 0.971 | S. cerevisiae deletion strains, locus YPR106W, strain ISR1, hits give low values 0.96 | S. cerevisiae deletion strains, locus YPR111W, strain DBF20, hits give low values 0.993 | S. cerevisiae deletion strains, strain NNK1, hits give low values 0.971 | S. cerevisiae deletion strains, strain TSCII, hits give low values 0.921
active: [21] 0.76

— PubChem BioAssay AID1159580 (chemical genetic matrix, 2015)
